Source: PubChem BioAssay AID493065 (National Center for Advancing Translational Sciences (NCATS), 2011)
The list shows a part of the results. Records with an inconclusive call do not appear. Values without a mark were called inactive. Calls come from the whole dose curve; as a rule, active = well fitted activation curve with a large enough effect; inconclusive = small, poorly fitted or top-dose-only effect; inactive = flat fitted curve, though single readings scatter.

Experiment: Parental Cell Counter Screen Assay for Epigenetic Modulators: Hit Validation
Settings: mouse c127i parental cells, 30 h, hits give high values, concentration not given here
Excerpt: NIH Molecular Libraries Screening Centers Network [MLSCN] NIH Chemical Genomics Center [NCGC] MLSCN Grant: 1 X01 MH079860-01 Assay Provider: Elisabeth D. Martinez, University of Texas SW Medical Center NCGC Assay Overview: This assay is a counter screen for the Locus Derepression (LDR) assay (PubChem AID 1865). The LDR assay detects the derepression of a GFP reporter that is stably integrated in a region of the genome of murine c127i mammary cells that is presumably silenced. Compounds that cause derepression of the locus to express GFP are identified by enumerating GFP positive cells using a laser-scanning microplate cytometer. […] Compounds active in the parental c127i cells are likely fluorescent.
NCGC Assay Protocol Summary: Three hundred cells in 5 uL per well were dispensed into black, clear-bottom 1536-well plates. Twenty-three nL compound was transferred to the assay plate and cells were incubated 30 hours at 37 C. Medium was removed, cells were washed two times with PBS, and fluorescent cells were enumerated as objects between the sizes of 20 to 120 um width and depth using a laser-scanning microplate imager (Acumen Explorer Ex3, TTP Labtech). For further details, see Johnson, RL, Huang, W, Jadhav, A, Austin, CP, Inglese, J, Martinez, ED (2008). A quantitative high-throughput screen identifies potential epigenetic modulators of gene expression. Anal Biochem 375: 237-48.

Which fluorescent cell count does the source give for `O=C1NC(=O)N(CCc2ccc(F)cc2)C(=O)/C1=C/C=C/c1ccccc1` here?
Its fluorescent cell count is 3%.
